Laboratory results reported in PubChem BioAssay (NCATS).
Inconclusive results are not listed. Where a call stands in place of a potency, no number is given. Activity calls are given as the source filed them. The call rests on the fitted dose curve.

How the values were obtained:
[1] = Primary qHTS for inhibitors of SARS-S pseudo-typed particle cell entry (AID 1479145); conditions: outcome: dose series up to 57.1 µM unless noted; further: nearly all actives have a fitted effect of over 45% in size
[2] = Primary qHTS for Huh7 cytotoxicity: counterscreen for inhibitors of MERS-S pseudotyped particle cell entry (AID 1479147); conditions: outcome: dose series up to 57.1 µM unless noted; further: potency means the concentration at half of the fitted maximal effect
[3] = Primary qHTS for inhibitors of MERS-S pseudo-typed particle cell entry (AID 1479149); conditions: outcome: dose series up to 57.1 µM unless noted; further: nearly all actives have a fitted effect of over 60% in size
[4] = Primary qHTS for Vero E6 cytotoxicity: counterscreen for inhibitors of SARS-S pseudo-typed particle cell entry (AID 1479150); conditions: outcome: dose series up to 57.1 µM unless noted; further: potency means the concentration at half of the fitted maximal effect
[5] = Cytotoxicity counterscreen for inhibitors of SARS-CoV-2 cell entry (AID 1645845); conditions: outcome: dose series up to 57.1 µM unless noted; further: nearly all actives have a fitted effect of over 50% in size; further: potency means the concentration at half of the fitted maximal effect
How it was run: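 ATP-content luminescence (ATPLite 1step, 15 min RT) read after 48 h compound exposure of Expi293F cells stably expressing human ACE2; normalized to cells-only wells and media-only wells.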

[6] = Primary qHTS to identify inhibitors of SARS-CoV-2 cell entry (AID 1645846); conditions: SARS-CoV-2 pseudovirus cell entry assay, luminescence; activity change, negative = inhibition: at 57.1 µM (top of the series) unless noted; further: nearly all actives have a fitted effect of over 45% in size
How it was run: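 Entry measured by luciferase signal 48 h after adding SARS-CoV-2-S pseudotyped MLV particles to HEK293-ACE2 cells preincubated 1 h with compounds. Normalisation: bald particles and spike particles.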

SMILES	Potency [1]	Potency [2]	Potency [3]	Potency [4]	Potency [5]	activity change, negative = inhibition [6] [%]
NC(=O)[C@@H]1CC[C@@H]2CN1C(=O)N2OS(=O)(=O)O	inactive	inactive	inactive	inactive	inactive	–
CCCCC(CC)CCC(CC(C)C)OS(=O)(=O)O (stereo not drawn)	inactive	inactive	inactive	inactive	inactive	–
COc1ccc(CCNCC(O)COc2cccc(C)c2)cc1OC (stereo not drawn)	inactive	inactive	inactive	inactive	inactive	–
CC(C)OC(=O)Nc1ccc2nc(-c3cscn3)[nH]c2c1	inactive	10 µM (active)	inactive	8.91 µM (active)	7.08 µM (active)	–
OC[C@H]1O[C@@H](O)[C@H](O)[C@@H](O)[C@@H]1O	inactive	inactive	inactive	inactive	inactive	–
COc1ccc(NC(=O)c2ccc(C(=N)N(C)C)cc2)c(C(=O)Nc2ccc(Cl)cn2)c1	inactive	inactive	inactive	inactive	inactive	–
CO/N=C(\C(=O)N[C@@H]1C(=O)N2C(C(=O)O)=C(CSc3cnns3)CS[C@H]12)c1csc(N)n1	inactive	inactive	inactive	inactive	inactive	–
FC(F)OC(Cl)C(F)(F)F (stereo not drawn)	inactive	inactive	inactive	inactive	inactive	–
CCCCC(CC)COC(=O)CC(C(=O)OCC(CC)CCCC)S(=O)(=O)O (stereo not drawn)	inactive	inactive	inactive	inactive	inactive	–
Oc1c(Br)cc(Br)cc1CNC1CCC(O)CC1 (stereo not drawn)	inactive	inactive	inactive	inactive	inactive	–
OCc1cc(C(O)CNCCCCCCOCCOCc2c(Cl)cccc2Cl)ccc1O (stereo not drawn)	inactive	inactive	inactive	inactive	inactive	–
FC(F)(F)C(F)(F)C(F)(F)C(F)(F)C(F)(F)C(F)(F)F	inactive	inactive	inactive	inactive	inactive	–
CC(C)CCC[C@@H](C)[C@H]1CC[C@H]2[C@@H]3CC[C@H]4C[C@@H](O)CC[C@]4(C)[C@@H]3CC[C@]12C	inactive	inactive	inactive	inactive	inactive	–
CC(C)C(=O)OCC(=O)[C@@]12OC(C3CCCCC3)O[C@@H]1C[C@H]1[C@@H]3CCC4=CC(=O)C=C[C@]4(C)[C@H]3[C@@H](O)C[C@@]12C (stereo partly drawn)	inactive	inactive	inactive	inactive	inactive	–
N#Cc1cc(-c2n[nH]c(-c3ccncc3)n2)ccn1	inactive	inactive	inactive	inactive	inactive	–
CC1(C)S[C@@H]2[C@H](NC(=O)[C@H](N)c3ccccc3)C(=O)N2[C@H]1C(=O)OCOC(=O)[C@@H]1N2C(=O)C[C@H]2S(=O)(=O)C1(C)C	inactive	inactive	inactive	inactive	inactive	–
CCOC(=O)COc1ccc2c(C)c(CCN(CC)CC)c(=O)oc2c1	inactive	inactive	inactive	inactive	inactive	–
NC(=O)C1CCCN1C(=O)C(Cc1cnc[nH]1)NC(=O)C1CCC(=O)N1 (stereo not drawn)	inactive	inactive	inactive	inactive	inactive	–

SMILES	Potency [1]	Potency [2]	Potency [3]	Potency [4]	Potency [5]	activity change, negative = inhibition [6] [%]
CCCC(=O)Nc1ncnc2c1ncn2C1O[C@@H]2COP(=O)(O)O[C@H]2[C@H]1OC(=O)CCC (stereo partly drawn)	inactive	inactive	inactive	inactive	inactive	–
Cc1ncc([N+](=O)[O-])n1CCOC(=O)c1ccccc1	inactive	inactive	inactive	inactive	inactive	–
Cc1cc(Nc2ccccc2C(=O)O)ccc1Cl	inactive	inactive	inactive	inactive	inactive	–
COC(=O)N[C@H](C(=O)N1CCC[C@H]1c1ncc(-c2ccc3c(c2)O[C@@H](c2ccccc2)n2c-3cc3cc(-c4cnc([C@@H]5CCCN5C(=O)[C@@H](NC(=O)OC)C(C)C)[nH]4)ccc32)[nH]1)C(C)C	inactive	inactive	inactive	inactive	inactive	–
O=C(Cc1cccs1)NC1C(=O)N2C(C(=O)[O-])=C(C[n+]3ccccc3)CSC12 (stereo not drawn)	inactive	inactive	inactive	inactive	inactive	–
CCCCCCCCCCCCCCCC(=O)OC1CCCn2c1nc(C)c(CCN1CCC(c3noc4cc(F)ccc34)CC1)c2=O (stereo not drawn)	inactive	inactive	inactive	inactive	inactive	–
Cn1c(=O)cc(N2CCC[C@@H](N)C2)n(Cc2cc(F)ccc2C#N)c1=O	inactive	inactive	inactive	inactive	inactive	–
OC[C@H]1O[C@@H](OC[C@H]2O[C@@H](O[C@@H]3[C@@H](O)[C@H](O)O[C@H](CO)[C@H]3O)[C@H](O)[C@@H](O[C@@H]3O[C@H](CO)[C@@H](O)[C@H](O)[C@H]3O)[C@@H]2O)[C@H](O)[C@@H](O)[C@@H]1O	inactive	inactive	inactive	inactive	inactive	–
CN(C(=O)CO)c1c(I)c(C(=O)NCC(O)CO)c(I)c(C(=O)NCC(O)CO)c1I (stereo not drawn)	inactive	inactive	inactive	inactive	inactive	–
O=C(O)CSc1nnc(Br)n1-c1ccc(C2CC2)c2ccccc12	inactive	inactive	inactive	inactive	inactive	–
COc1cc2c(cc1OC)[C@@H](Cc1cc(OC)c(OC)c(OC)c1)[N+](C)(CCCOC(=O)CC/C=C/CCC(=O)OCCC[N+]1(C)CCc3cc(OC)c(OC)cc3[C@H]1Cc1cc(OC)c(OC)c(OC)c1)CC2 (stereo partly drawn)	inactive	inactive	inactive	inactive	inactive	–
CCC1(C)OC(=O)N(C)C1=O (stereo not drawn)	inactive	inactive	inactive	inactive	inactive	–
CC1(C)S[C@@H]2[C@H](NC(=O)C(C(=O)Oc3ccc4c(c3)CCC4)c3ccccc3)C(=O)N2[C@H]1C(=O)O (stereo partly drawn)	inactive	inactive	inactive	inactive	inactive	–
O=C1C(c2[nH]c3ccc(S(=O)(=O)O)cc3c2O)=Nc2ccc(S(=O)(=O)O)cc21	inactive	inactive	inactive	inactive	inactive	–
CCOC(=O)O[C@]1(C(=O)COC(=O)CC)CC[C@H]2[C@@H]3CCC4=CC(=O)C=C[C@]4(C)[C@H]3[C@@H](O)C[C@@]21C	inactive	inactive	inactive	inactive	inactive	–
CCCCCCCCN=C(N)NC(N)=NCc1ccc(Cl)c(Cl)c1	inactive	inactive	inactive	inactive	inactive	-3.64
CC(C)(C)NCC(O)CSc1nc(-c2ccc(C(N)=O)s2)cs1 (stereo not drawn)	inactive	inactive	inactive	inactive	inactive	-22.9
CCCCC[C@H](O)/C=C/[C@@H]1[C@@H](C/C=C/CCCC(=O)O)[C@@H](O)C[C@H]1O	inactive	inactive	inactive	inactive	inactive	-6.41
